IMPase Li cell = cell-permeable IMPase inhibitors with lithium potentiation; CHO-M1 cells, IP1 TR-FRET (IP-One), carbachol + lithium; Potency, µM (titrated, usually from 59.4 µM), inactives show top-dose activity, negative = IMPase inhibition, actives largely listed as inhibitors; 210,000 tested, 0.35% active;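 also: IP1 builds up when IMPase is blocked and the TR-FRET signal falls; potency is read from the fitted curve at half-maximal effect; plate controls were basal vehicle for no effect and high inhibitor control for full effect; nearly all actives have a fitted effect of over 50% in size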
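Concentration–response in CHO-M1 cells, lithium-potentiated; 30 min at 37C. IP1 detected by competitive TR-FRET after 10 min lysis at RT. Hill-fitted AC50.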
HTT ATP protect = protects HTT-Q103 PC12 cells, measured by ATP; PC12 HTT-Q103 induced, cytoprotection, ATP luminescence, 40 h; Potency, µM (series often up to 56.4 µM), without a hit: cytoprotection (ATP increase), hits mostly activators; 230,000 tested, 0.14% active; AID 1471; also: potency is read from the fitted curve at half-maximal effect; % of control where 0% means no effect; nearly all actives have a fitted effect of over 45% in size
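Huntington model: PC12 line, ecdysone-inducible HTTQ103 exon1–GFP, tebufenozide 100 nM. Test articles in a dose series. Endpoint luminescence from cellular ATP.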
HPGD block = blocks human HPGD enzyme activity. AID 894. P15428. purified HPGD, NADH fluorescence kinetic, PGE2 substrate. Potency, µM, inactives show at the top dose activity change, negative = inhibition, usual class: inhibitors. 150,000 tested, 4.3% active; active = well fitted inhibition curve with a large enough effect, not every such curve was filed as active; inconclusive = small, poorly fitted or top-dose-only effect, or another doubt; inactive = no such curve, though single readings can be large or run the other way; also: potency is read from the fitted curve at half-maximal effect; % is scaled to controls: 0 for no effect and ±100 for the full control effect
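NADH formation kinetics: reaction with 30 uM PGE2 and 1 mM NAD+ (final), 20 nM enzyme, Tris-HCl pH 8 with Tween 20, after 15 min compound preincubation at room temperature. Fluorescence change, last versus first of five reads.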
IMPase cell inh = membrane-permeable compound that blocks inositol monophosphatase; P97697; inhibition (IP1 accumulation), % at 46.1 µM; AID 901; 120,000 tested, under 10 active; CHO-M1 cells, IP1 accumulation, HTRF TR-FRET ratio; active = well fitted curve in the direction sought with a large enough effect in the signal ratio, not every such curve was filed as active; inconclusive = small, poorly fitted or top-dose-only effect, or a change in a side signal; inactive = no such curve, though single readings can be large or run the other way; the % refers to the signal ratio;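 also: cells stimulated with carbachol in lithium chloride buffer; plate controls were DMSO basal wells for no effect and reference inhibitor wells for full effect; higher means more IMPase inhibition seen as more IP1 and lower FRET ratio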
Target sequence (P97697 whole entry, looked up): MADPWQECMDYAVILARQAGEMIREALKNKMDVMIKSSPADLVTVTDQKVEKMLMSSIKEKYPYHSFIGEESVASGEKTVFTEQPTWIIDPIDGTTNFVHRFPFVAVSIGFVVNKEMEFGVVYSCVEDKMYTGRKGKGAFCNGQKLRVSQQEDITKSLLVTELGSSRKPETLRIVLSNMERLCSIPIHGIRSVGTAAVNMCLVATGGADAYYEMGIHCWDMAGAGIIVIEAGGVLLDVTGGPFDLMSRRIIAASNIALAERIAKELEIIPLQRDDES
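CHO-M1, 2000 cells/well, cultured 16–30 h; cpd up to 46 uM; carbachol (50 uM solution, stimulation buffer w/ 50 mM LiCl, pH 7.4), 30 min 37C; IP-One TR-FRET, 10 min RT; Ex 320/Em 665, 620; Hill-fit AC50.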
ALDH1A1 block = blocks purified human ALDH1A1 activity; P00352; Purified ALDH1A1, NADH fluorescence, propionaldehyde substrate; Potency, µM (highest dose often 75.3 µM), without a hit: at the highest dose activity, negative = inhibition, most hits filed as inhibitors; 220,000 tested, 7.3% active; AID 1030; active = well fitted inhibition curve with a large enough effect, not every such curve was filed as active; inconclusive = small, poorly fitted or top-dose-only effect, or another doubt; inactive = no such curve, though single readings can be large or run the other way;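 also: potency is read from the fitted curve at half-maximal effect; plate controls were no enzyme wells and a reference inhibitor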
Target sequence (P00352 whole entry, looked up): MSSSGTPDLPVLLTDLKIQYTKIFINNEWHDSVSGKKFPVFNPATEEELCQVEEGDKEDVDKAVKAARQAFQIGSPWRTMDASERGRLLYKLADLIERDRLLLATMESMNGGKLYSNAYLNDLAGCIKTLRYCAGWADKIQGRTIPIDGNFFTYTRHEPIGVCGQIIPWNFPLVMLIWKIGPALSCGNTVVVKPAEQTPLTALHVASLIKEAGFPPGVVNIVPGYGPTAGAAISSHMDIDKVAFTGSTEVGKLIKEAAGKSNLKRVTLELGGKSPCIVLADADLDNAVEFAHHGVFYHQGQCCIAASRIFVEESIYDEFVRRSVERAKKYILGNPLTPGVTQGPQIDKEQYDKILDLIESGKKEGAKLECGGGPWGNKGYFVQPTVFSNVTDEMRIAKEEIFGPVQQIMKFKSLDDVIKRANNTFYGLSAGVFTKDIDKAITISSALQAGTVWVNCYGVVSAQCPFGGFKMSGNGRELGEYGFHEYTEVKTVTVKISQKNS
HTT aggregate = mutant huntingtin aggregation inhibition. AID 1688. PC12 HttQ103-GFP aggregates, Acumen cytometry, 40 h. 220,000 tested, 1.1% active. Potency, µM (highest dose often 46.1 µM), without a hit: at the top dose activity change, negative = inhibition, hits mostly inhibitors; also: potency is read from the fitted curve at half-maximal effect; % is scaled to controls: 0 for no effect and ±100 for the full control effect; nearly all actives have a fitted effect of over 60% in size
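Huntingtin Q103 exon 1–GFP aggregates in induced PC12 cells (100 nM tebufenozide) were quantified by cytometry from lysates, with compounds dosed in titration.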
Active calls of the source: *; [ ] = dose if it differs, or a comment. Most compounds without a hit are left out; they make up all but 9.4% or so of the library. Unless noted, calls follow the shape of the dose curve; as a rule, active = well fitted curve in the direction sought with a large enough effect; inconclusive = small, poorly fitted or top-dose-only effect, or another doubt; inactive = no such curve, though single readings can be large; an effect the other way counts as inactive or inconclusive.

CCc1cccc(C)c1NC(=O)CSc1nc2ccccc2nc1N1CCOCC1 was read as IMPase cell inh 8.
Screening O=C(CC(Nc1ccccc1)C(=O)O)c1ccccc1 (stereo not drawn) returned IMPase Li cell -19%[38.3 µM], HTT ATP protect -100%[10 µM], HPGD block -12%, IMPase cell inh 1, ALDH1A1 block 1.8µM* and HTT aggregate 15%.
`Oc1ccc(N=Cc2ccc(O)c(O)c2)cc1` gave IMPase Li cell 53%, HTT ATP protect -33%[10 µM], HPGD block 28µM*, IMPase cell inh inconclusive, ALDH1A1 block 13µM* and HTT aggregate 8%[9.22 µM].
For COC(=O)C1CCN(S(=O)(=O)Cc2ccccc2)CC1 the results were IMPase Li cell 9%[38.3 µM], HTT ATP protect -2%[10 µM], HPGD block 22µM*, IMPase cell inh 25, ALDH1A1 block inconclusive and HTT aggregate 19%.
Screening OC(CNc1nc2ccccc2s1)c1ccccc1 (stereo not drawn) returned IMPase Li cell 23%[38.3 µM], HTT ATP protect 8%, HPGD block 10µM*, IMPase cell inh -2, ALDH1A1 block 7% and HTT aggregate -24%.
`CC(=O)NCCCOc1ccc([N+](=O)[O-])cc1Cl` gave HTT ATP protect 6%[10 µM] and HTT aggregate 2%[9.22 µM].
Cc1[nH]n(-c2ccccc2)c(=O)c1C(c1ccc(C(=O)O)cc1)c1c(C)[nH]n(-c2ccccc2)c1=O was read as IMPase Li cell -1%, HPGD block inconclusive, ALDH1A1 block inconclusive and HTT aggregate -12%.
Cc1nn(C)c(C(=O)NNC(=O)Nc2cccc(C(F)(F)F)c2)c1Cl was read as IMPase Li cell 5%, HTT ATP protect -20%, ALDH1A1 block inconclusive and HTT aggregate -17%.
`Cn1c(=O)[nH]c(=O)c2c1nc(SCCN1CCCCC1)n2CCCc1ccccc1` gave IMPase Li cell 10%[38.3 µM], HTT ATP protect 6%[10 µM], HPGD block 28µM*, IMPase cell inh -2, ALDH1A1 block inconclusive and HTT aggregate -3%.
Screening CCOc1cc(/C=N/NC(N)=S)cc(Br)c1OCc1ccccc1C returned IMPase Li cell 60%[38.3 µM], HPGD block -22%, IMPase cell inh 16, ALDH1A1 block 1.3µM* and HTT aggregate -17%.
`CN(C)C=Nc1c(C(=O)c2ccccc2)sc2nccc(N(C)C)c12` gave IMPase Li cell 5%, HPGD block -15%, ALDH1A1 block inconclusive and HTT aggregate 6.3µM*.
For CC1CCC2CC1C2(C)C (stereo not drawn) the results were IMPase Li cell -16%, HTT ATP protect -7%, HPGD block -4% and ALDH1A1 block -3%.
For CC(C)c1ccc(C(=O)CSc2ncn[nH]2)cc1 the results were IMPase Li cell -5%[38.3 µM], HTT ATP protect -16%, HPGD block 32µM*, IMPase cell inh 3, ALDH1A1 block inconclusive and HTT aggregate -20%.
`O=c1[nH]c(=S)[nH]c2c1CN(CCCN1CCOCC1)CN2` gave IMPase Li cell 1%, HTT ATP protect -1%[10 µM], HPGD block -4% and ALDH1A1 block 9%[13.5 µM].
For O=C(OCC(=O)c1cccs1)c1ccccc1 the results were IMPase Li cell 10%[38.3 µM], HTT ATP protect -6%, HPGD block 14µM*, IMPase cell inh -8, ALDH1A1 block 13µM* and HTT aggregate 9%.
O=C(N/N=C/c1cccc(O)c1)c1ccc(COc2ccc3c(c2)CCC3)o1 was read as IMPase Li cell 35%[38.3 µM], HTT ATP protect 1%, HPGD block -16%, IMPase cell inh 6, ALDH1A1 block -10% and HTT aggregate -9%.
Screening Cc1ccc(NC(=O)Cn2cccc2)cc1 returned IMPase Li cell -5%, HTT ATP protect -48%, ALDH1A1 block -10% and HTT aggregate -7%.
For CCn1c(C(=O)N2CCCC(C(=O)NCCc3ccc(C)cc3)C2)cc2sccc21 (stereo not drawn) the results were IMPase Li cell -11%[38.3 µM], HTT ATP protect -33%, HPGD block -5%, IMPase cell inh -1, ALDH1A1 block 32µM* and HTT aggregate -26%.
Screening CCOC(=O)C1CCN(C(=O)COc2ccc(N(C)S(=O)(=O)c3ccc(C)cc3)cc2)CC1 returned IMPase Li cell 21%, HTT ATP protect -14%, ALDH1A1 block 18µM* and HTT aggregate -5%.
`CN1CCN(c2ncnc3ccc(-c4cccnc4)cc23)CC1` gave IMPase Li cell 9%, HTT ATP protect -83% and ALDH1A1 block 17%.
Screening CC(C)(C)C(=O)NC(=S)NCCc1ccccc1 returned IMPase Li cell 34%[38.3 µM], HTT ATP protect -27%, HPGD block -9%, IMPase cell inh 9, ALDH1A1 block 28µM* and HTT aggregate 4%.
For COc1cc(NC2c3ncccc3C(=O)N2Cc2ccco2)cc(OC)c1 (stereo not drawn) the results were IMPase Li cell 20%[38.3 µM], HTT ATP protect -23%, HPGD block -17%, IMPase cell inh 3, ALDH1A1 block 16µM* and HTT aggregate 2%.
CCOC(=O)c1[nH]c2ccc(OC)cc2c1NC(=O)/C=C/c1ccc2c(c1)OCO2 was read as IMPase Li cell -20%, HPGD block inconclusive, ALDH1A1 block 22% and HTT aggregate 4%.
`Cc1ccc(-n2ncc3c(NCc4cccnc4)ncnc32)c(C)c1` gave IMPase Li cell 2%, HPGD block inconclusive, ALDH1A1 block inconclusive and HTT aggregate -8%.
Screening COC(=O)c1ccc(N2CCCCC2)c(NS(=O)(=O)c2ccc(C)cc2)c1 returned IMPase Li cell 47%[38.3 µM], HTT ATP protect -7%, HPGD block -12%, IMPase cell inh 6, ALDH1A1 block 7.9µM* and HTT aggregate 14%.
COc1ccc(P(=O)(COc2ccc([N+](=O)[O-])cc2)c2ccc(OC)cc2)cc1 was read as IMPase Li cell 4%, HPGD block -5%, ALDH1A1 block 7.1µM* and HTT aggregate -7%.
Screening COc1ccc(C(=O)Nc2cc(-c3nc4ncccc4o3)ccc2C)cc1Br returned IMPase cell inh -21.
For COCC(C)NC(C(=O)Nc1cccc(C(C)=O)c1)c1ccccc1 (stereo not drawn) the results were IMPase Li cell 13%, HTT ATP protect -16%, ALDH1A1 block 14µM* and HTT aggregate -6%.

Bioassay records (PubChem BioAssay)
